Source: the supplement of paper PMC6522484
± gives the standard deviation of the averaged measurements.

These molecules were tested on SW480 (assay: cell viability (CellTiter-Glo) relative to plate median (fraction of plate median); higher = more viable cells). Details: 5 µM; treatment time 24 h; reporter: 7TFP.
In short: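 Per-well firefly luciferase or CellTiterGlo luminescence, normalised to the plate median, is what is reported. It was measured in colorectal cancer cells with stable lentiviral TCF/Wnt firefly luciferase reporters after a 24 h treatment with library compounds at a final 5 µM. The mean of two independent replicates is given.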
Work on Cc1c(NC(C)C)c(=O)n(-c2ccccc2)n1C yielded a cell viability of 1.03 ± 0.045. Work on C=CCCCCCCCCCCCC(O)CC(O)CO (stereo not given) yielded a cell viability of 1.05 ± 0.05. Work on Cc1onc(-c2c(Cl)cccc2Cl)c1C(=O)N[C@@H]1C(=O)N2[C@@H]1SC(C)(C)[C@@H]2C(=O)O yielded a cell viability of 0.972 ± 0.036. Cc1nnc(NS(=O)(=O)c2ccc(N)cc2)s1 was tested, and the cell viability was 1.01 ± 0.15. CC(=O)Oc1ccc(O)cc1 showed a cell viability of 1.04 ± 0.014. CCC(C)C(N)=O (stereo not given) [2-Methylbutyramide] was tested, and the cell viability was 1.01 ± 0.018. Cc1ccc(=O)n(-c2ccccc2)c1 was tested, and the cell viability was 0.945 ± 0.014. For COc1c2occc2c(OC)c2c(=O)cc(C)oc12, the cell viability was 0.989 ± 0.016. CC1CCc2cc(F)cc3c(=O)c(C(=O)O)cn1c23 (stereo not given) was tested, and the cell viability was 0.972 ± 0.013. CCCCCCNC(=O)n1cc(F)c(=O)[nH]c1=O gave a cell viability of 1.04 ± 0.014. With NCCS the cell viability was 1.035 ± 0.0071. In the case of O=C(/C=C/c1ccc(O)cc1)c1ccc(O)cc1O, the cell viability is reported as 0.968 ± 0.0099. In the case of COC(=O)C[C@H]1C(C)(C)C2(O)OC34CC2C(=O)[C@]1(C)C3CC[C@]1(C)C4=CC(=O)O[C@H]1c1ccoc1 (stereo partly drawn) [8beta-HYDROXYCARAPIN, 3,8-HEMIACETAL], the cell viability is reported as 0.9895 ± 0.0092. For CC(CCC(=O)O)C1CCC2C3CCC4CC(O)CCC4(C)C3C=CC12C (stereo not given), the cell viability was 1.005 ± 0.0071. With CCN(CC)CCNc1ccc(CO)c2sc3ccccc3c(=O)c12 the cell viability was 0.995 ± 0.0057. N#Cc1ccc2c(c1)N(CCCN1CCC(O)CC1)c1ccccc1S2 gave a cell viability of 1.01 ± 0.069. In the case of C[n+]1cc2c3c(ccc2c2ccc4cc5c(cc4c21)OCO5)OCO3, the cell viability is reported as 0.99 ± 0.043. Molecule CN1CCN(C(c2ccccc2)c2ccccc2)CC1 has a cell viability of 1.07 ± 0.028. Molecule CC(C)c1c(O)ccc2c1CC[C@H]1[C@@](C)(CO)CCC[C@]21C has a cell viability of 1.1 ± 0.085. C=CCSCC1Nc2cc(Cl)c(S(N)(=O)=O)cc2S(=O)(=O)N1 (stereo not given) gave a cell viability of 1.03 ± 0.021.
